Experiment [1] addresses Cytochrome P450 1A2 (Homo sapiens) (UniProt P05177). Description: p450-cyp1a2 (AID 410; calls by dose curve; also: potency is read from the fitted curve at half-maximal effect). To be noted: recombinant CYP1A2, luciferin-ME demethylation, luminescence; series mostly up to 57 µM. The method in brief:
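Read-out is luminescence from luciferin produced by CYP1A2 demethylation of Luciferin-ME (100uM, at Km). Detection reagent stopped the 60 min NADPH-dependent reaction; signals were normalized to 57 uM furafylline.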

The target of experiment [2] is Mitogen-activated protein kinase 10 (Mus musculus) (UniProt Q61831). Put plainly: JNK3 AlphaScreen Assay (AID 530; active = well fitted curve in either direction with a large enough effect, not every such curve was filed as active;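 also: kinase came from lysate of stimulated human HepG2 cells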). To be noted: JNK3 lysate, c-Jun phosphorylation; series mostly up to 57.1 µM. An outline of the steps: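 Biotinylated GST-cJun(1-79) served as substrate for JNK3 in HepG2 lysates stimulated with IL-1beta and TNF-alpha. ATP was 10 uM final, pH 7.6. Ser73 phosphorylation was quantified by AlphaScreen (680 nm excitation).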
(Alpha assays give light when donor and acceptor beads are brought close together.)

The target in experiment [3] is Cytochrome P450 3A4 (Homo sapiens) (UniProt P08684). Description: qHTS Assay for Inhibitors and Substrates of Cytochrome P450 3A4 (AID 884). Also: potency is read from the fitted curve at half-maximal effect; nearly all actives have a fitted effect of over 50% in size. As to conditions: recombinant CYP3A4, Luciferin-PPXE luminescence; series mostly up to 57.1 µM. The method in brief:
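Luminescent readout of luciferin produced by CYP3A4 (20 nM) dealkylation of Luciferin-PPXE, 25 uM (its KM). NADPH-driven reaction ran 60 min at RT after 10 min compound preincubation; data scaled to 57 uM ketoconazole as 100% inhibition.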
For orientation: Quantitative high-throughput screening tests each substance at several concentrations.

Experiment [4] has the same target. Description: qHTS Assay for Activators of Cytochrome P450 3A4 (AID 885). Also: nearly all actives have a fitted effect of over 65% in size. As to conditions: recombinant CYP3A4, Luciferin-PPXE luminescence, 60 min; series mostly up to 57.1 µM. An outline of the steps: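 Activators are scored by enhanced luminescence from CYP3A4 conversion of luciferin-PPXE (25uM, equal to KM) to luciferin, after 60 min at RT with an NADPH-regenerating system.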

In experiment [5] the target is Cytochrome P450 2D6 (Homo sapiens) (UniProt P10635). Put plainly: qHTS Assay for Inhibitors and Substrates of Cytochrome P450 2D6 (AID 891). Also: potency is read from the fitted curve at half-maximal effect; nearly all actives have a fitted effect of over 60% in size. To be noted: recombinant CYP2D6, luciferin-ME EGE luminescence; series mostly up to 57.1 µM. The method in brief: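 Luminescent read-out of luciferin formed by 5 nM human CYP2D6 demethylating 30 uM Luciferin-ME EGE (Km level) over 60 min at room temperature after NADPH regeneration addition. Data normalized to full inhibition by 1.43 uM quinidine.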

Experiment [6] has as its target Cytochrome P450 2C19 (Homo sapiens) (UniProt P33261). Description: qHTS Assay for Inhibitors and Substrates of Cytochrome P450 2C19 (AID 899). Also: potency is read from the fitted curve at half-maximal effect; nearly all actives have a fitted effect of over 60% in size. As to conditions: recombinant CYP2C19, luciferin-H EGE luminescence; series mostly up to 57.1 µM. The method in brief: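 NADPH-dependent conversion of Luciferin-H EGE (10uM, at KM) by 5nM enzyme in 50mM KPO4, 60 min at 37C following 10 min compound preincubation. Stopped with luciferin detection buffer; luminescence read after 20 min.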

Experiment [7] deals with 3',5'-cyclic-AMP phosphodiesterase 4B (Homo sapiens) (UniProt Q07343). Description: qHTS Assay for Inhibitors of PDE-IV (AID 607; active = well fitted activation curve with a large enough effect in the main read-out, with a control signal flat, not every such curve was filed as active). To be noted: HEK293 ACTOne CNG channel cells, membrane potential fluorescence; series mostly up to 22.9 µM. The method in brief: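 The readout is membrane depolarisation from a cAMP-sensing CNG channel, detected with a potential dye at ex 535/em 590. Cells were HEK293-derived (endogenous PDE-IV) at 1000 cells/well, titrated up to 22.9 uM final.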

Results filed as inconclusive are left out. Calls of active or inactive are those of the source. Unless noted, calls follow the shape of the dose curve; as a rule, active = well fitted curve in the direction sought with a large enough effect; inconclusive = small, poorly fitted or top-dose-only effect, or another doubt; inactive = no such curve, though single readings can be large; an effect the other way counts as inactive or inconclusive.

30 molecules from PubChem BioAssay (NCATS) can be followed below.

3',5'-cyclic-AMP phosphodiesterase 4B (Homo sapiens), sequence (Q07343 whole entry, looked up): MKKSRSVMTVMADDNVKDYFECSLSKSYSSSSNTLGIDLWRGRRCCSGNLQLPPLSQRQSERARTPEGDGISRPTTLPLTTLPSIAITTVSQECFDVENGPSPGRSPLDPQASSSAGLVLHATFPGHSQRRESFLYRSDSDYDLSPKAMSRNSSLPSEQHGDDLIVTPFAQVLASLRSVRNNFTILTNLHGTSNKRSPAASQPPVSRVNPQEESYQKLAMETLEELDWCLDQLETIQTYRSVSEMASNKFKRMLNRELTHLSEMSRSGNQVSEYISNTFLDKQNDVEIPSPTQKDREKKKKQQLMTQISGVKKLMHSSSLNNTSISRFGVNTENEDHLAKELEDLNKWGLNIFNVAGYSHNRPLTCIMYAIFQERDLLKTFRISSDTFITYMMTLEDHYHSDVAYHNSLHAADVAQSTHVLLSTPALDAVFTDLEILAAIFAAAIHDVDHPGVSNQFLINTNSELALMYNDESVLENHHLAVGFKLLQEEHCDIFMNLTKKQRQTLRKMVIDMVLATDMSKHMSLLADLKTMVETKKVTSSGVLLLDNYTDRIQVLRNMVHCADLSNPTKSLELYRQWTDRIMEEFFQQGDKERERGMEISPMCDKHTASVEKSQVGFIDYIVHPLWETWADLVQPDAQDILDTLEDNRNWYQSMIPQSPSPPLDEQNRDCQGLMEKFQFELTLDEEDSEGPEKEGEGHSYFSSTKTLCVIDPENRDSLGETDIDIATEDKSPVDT
Cytochrome P450 2D6 (Homo sapiens), sequence (P10635 whole entry, looked up): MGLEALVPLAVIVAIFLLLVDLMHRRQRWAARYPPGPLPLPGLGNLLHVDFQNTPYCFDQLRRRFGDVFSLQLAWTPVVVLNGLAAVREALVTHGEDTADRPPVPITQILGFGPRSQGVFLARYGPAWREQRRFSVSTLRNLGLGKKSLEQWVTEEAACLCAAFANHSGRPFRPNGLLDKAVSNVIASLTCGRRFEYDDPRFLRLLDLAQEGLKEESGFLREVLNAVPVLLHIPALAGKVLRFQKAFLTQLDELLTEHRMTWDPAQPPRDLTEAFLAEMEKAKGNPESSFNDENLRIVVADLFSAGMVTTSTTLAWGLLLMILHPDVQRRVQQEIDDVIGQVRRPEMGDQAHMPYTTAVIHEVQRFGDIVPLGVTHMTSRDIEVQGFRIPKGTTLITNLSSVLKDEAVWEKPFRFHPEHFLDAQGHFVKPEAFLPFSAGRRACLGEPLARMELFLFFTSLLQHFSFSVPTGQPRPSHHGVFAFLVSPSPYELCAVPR
Cytochrome P450 2C19 (Homo sapiens), sequence (P33261 whole entry, looked up): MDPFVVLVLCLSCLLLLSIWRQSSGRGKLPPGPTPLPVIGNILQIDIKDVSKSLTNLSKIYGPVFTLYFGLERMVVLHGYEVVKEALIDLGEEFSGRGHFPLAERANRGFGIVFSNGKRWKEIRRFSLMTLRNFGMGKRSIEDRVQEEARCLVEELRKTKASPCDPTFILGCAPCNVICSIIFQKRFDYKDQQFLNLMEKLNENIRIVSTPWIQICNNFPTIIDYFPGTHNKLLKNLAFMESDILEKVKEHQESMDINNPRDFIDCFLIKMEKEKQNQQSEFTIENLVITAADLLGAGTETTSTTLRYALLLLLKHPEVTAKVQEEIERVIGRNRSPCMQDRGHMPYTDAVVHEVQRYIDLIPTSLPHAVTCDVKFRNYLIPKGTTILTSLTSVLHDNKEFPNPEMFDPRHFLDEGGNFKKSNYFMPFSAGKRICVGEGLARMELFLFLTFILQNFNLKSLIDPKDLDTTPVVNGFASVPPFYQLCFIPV
Cytochrome P450 3A4 (Homo sapiens), sequence (P08684 whole entry, looked up): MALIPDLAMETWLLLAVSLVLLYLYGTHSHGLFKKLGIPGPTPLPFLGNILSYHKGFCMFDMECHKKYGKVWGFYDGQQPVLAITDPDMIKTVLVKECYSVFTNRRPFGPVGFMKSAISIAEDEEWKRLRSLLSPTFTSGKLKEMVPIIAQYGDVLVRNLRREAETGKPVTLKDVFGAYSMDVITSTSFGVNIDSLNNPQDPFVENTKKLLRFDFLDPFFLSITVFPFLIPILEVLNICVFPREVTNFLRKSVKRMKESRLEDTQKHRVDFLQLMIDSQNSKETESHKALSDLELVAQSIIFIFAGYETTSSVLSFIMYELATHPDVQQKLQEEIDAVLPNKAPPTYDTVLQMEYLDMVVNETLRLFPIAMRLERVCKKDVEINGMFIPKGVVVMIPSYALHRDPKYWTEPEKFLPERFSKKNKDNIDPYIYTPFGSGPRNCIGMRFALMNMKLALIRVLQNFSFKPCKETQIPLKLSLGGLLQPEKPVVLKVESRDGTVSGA
Cytochrome P450 1A2 (Homo sapiens), sequence (P05177 whole entry, looked up): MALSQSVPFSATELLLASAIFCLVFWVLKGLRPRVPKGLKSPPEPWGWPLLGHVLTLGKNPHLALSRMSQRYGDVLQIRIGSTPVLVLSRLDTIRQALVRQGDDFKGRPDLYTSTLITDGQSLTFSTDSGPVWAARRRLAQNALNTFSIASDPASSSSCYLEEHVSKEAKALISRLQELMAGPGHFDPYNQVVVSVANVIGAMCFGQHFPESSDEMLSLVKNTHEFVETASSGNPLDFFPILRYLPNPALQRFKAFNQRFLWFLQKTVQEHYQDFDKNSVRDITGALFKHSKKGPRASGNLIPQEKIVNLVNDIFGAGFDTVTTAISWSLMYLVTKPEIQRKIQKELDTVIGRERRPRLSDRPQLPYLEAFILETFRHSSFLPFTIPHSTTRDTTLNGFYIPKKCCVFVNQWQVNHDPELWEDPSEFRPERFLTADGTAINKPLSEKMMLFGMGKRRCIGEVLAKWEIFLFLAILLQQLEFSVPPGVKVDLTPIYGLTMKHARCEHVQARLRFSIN

As to `CCCC[C@H]1C[C@@H]1[C@@H]1N(P(=O)(c2ccccc2)c2ccccc2)[C@](CO)(c2ccccc2)CC12CC2`, the Potency entry in experiment [1], in experiment [2] and in experiment [4] was “inactive” throughout. For the same molecule, the results for the Potency in experiment [3] and in experiment [5] were 2 µM (active) and 2.51 µM (active), respectively.
For `CCC/C=C(\CCC)C(NS(=O)(=O)c1cccc2cccnc12)c1ccc(C(=O)OC)cc1` (configuration not stated), the figures for the Potency in experiment [1], in experiment [3] and in experiment [6] were 6.31 µM (active), 5.01 µM (active) and 3.16 µM (active), respectively. Also, the Potency entry in experiment [2] and in experiment [4] was “inactive” throughout.
Turning to `OC1c2ccccc2-c2nc3ccccc3cc21` (configuration not stated), the Potency is 0.126 µM (active) in experiment [1] and 20 µM (active) in experiment [5]. Further, the Potency result in experiment [2] and in experiment [4] was “inactive” in each case.
Regarding `O=C(N[C@@H](c1ccccc1)[C@@H]1C[C@H]1C(=O)O)OCc1ccccc1`, the Potency in experiment [1] was 20 µM (active). Also, the Potency result in experiment [7] was “inactive”.
As to `CCCC[C@@H]1C[C@H]1C(NC(=O)c1cccs1)c1ccccc1C(F)(F)F` (some centres not stated), the values for the Potency in experiment [1], in experiment [3] and in experiment [6] were 6.31 µM (active), 3.16 µM (active) and 0.631 µM (active), respectively. Also, the Potency entry in experiment [2] and in experiment [4] was “inactive” each time.
With `CCc1cccc2nc3c(c([Si](C)(C)C)c12)Cn1c-3cccc1=O`, in experiment [1], the Potency was 2.51 µM (active). Also, the Potency result in experiment [2] and in experiment [4] was “inactive” throughout.
Regarding `CCC/C=C(\CCC)C(NC(=O)c1ccccc1)c1ccccc1` (configuration not stated), the Potency in experiment [1] was 10 µM (active). For the same molecule, the Potency entry in experiment [2] and in experiment [4] was “inactive” throughout.
Turning to `c1ccc(-c2c3ccccc3nc3[nH]c4ccccc4c23)cc1`, the Potency in experiment [1] is 0.501 µM (active). The Potency entry in experiment [2] and in experiment [4] was “inactive” each time.
For the molecule `c1ccc2c(c1)Cc1cc3cc4c(cc3nc1-2)OCO4`, the Potency in experiment [1] was 0.501 µM (active); in experiment [3], 1 µM (active); in experiment [5], 1.26 µM (active); in experiment [6], 1.26 µM (active). Moreover, the Potency result in experiment [2] and in experiment [4] was “inactive” throughout.
As to `COC(=O)c1ccc(C(NC(=O)c2ccco2)[C@]2(C)C[C@H]2C2CCCCC2)cc1` (some centres not stated), the Potency result in experiment [1], in experiment [2] and in experiment [4] was “inactive” throughout. Further, the Potency in experiment [3] was 7.94 µM (active).
`CC(C)c1cccc2cc3c(nc12)-c1cccc(=O)n1C3`: in experiment [1], the Potency was 0.501 µM (active). The Potency entry in experiment [2] and in experiment [4] was “inactive” each time.
Regarding `CCCC[C@@H]1C[C@H]1C(NC(=O)c1ccccc1)c1ccccc1` (some centres not stated), the results for the Potency in experiment [1] and in experiment [6] were 2.51 µM (active) and 0.398 µM (active), respectively. Moreover, the Potency entry in experiment [2] and in experiment [4] was “inactive” throughout.
Turning to `CCC/C=C(\CCC)C(NP(=O)(c1ccccc1)c1ccccc1)c1ccc(-c2ccccc2)cc1` (configuration not stated), the Potency in experiment [1] was 2.51 µM (active); in experiment [3] it was 3.98 µM (active); in experiment [6], 7.94 µM (active). In addition, the Potency result in experiment [2] and in experiment [4] was “inactive” in each case.
Regarding `CCC/C=C(\CCC)C(NC(=O)c1ccc(-c2ccccc2)cc1)c1ccc(C(=O)OC)cc1` (configuration not stated), the Potency in experiment [1] was 0.631 µM (active). The Potency result in experiment [2] and in experiment [4] was “inactive” each time.
As for `CCc1c2c(nc3cccc(C(C)C)c13)-c1cccc(=O)n1C2`, in experiment [1], the Potency is 0.501 µM (active). In addition, the Potency result in experiment [2] and in experiment [4] was “inactive” in each case.
In the case of `CCC/C=C(\CCC)C(NS(=O)(=O)CC12CCC(CC1=O)C2(C)C)c1ccc(C(=O)OC)cc1` (configuration not stated), the Potency entry in experiment [1], in experiment [2] and in experiment [4] was “inactive” each time. The values for the Potency in experiment [3] and in experiment [5] were 3.98 µM (active) and 5.01 µM (active), respectively.
For the molecule `CC(C)(C)[Si](C)(C)c1c2c(nc3ccc(OCc4ccccc4)cc13)-c1cccc(=O)n1C2`, the Potency in experiment [1] is 5.01 µM (active). The Potency result in experiment [2] and in experiment [4] was “inactive” throughout.
With `CCCC[C@@H]1C[C@H]1C(NC(=O)Cc1ccccc1)c1ccc(Cl)cc1` (some centres not stated), the figures for the Potency in experiment [1], in experiment [3] and in experiment [6] were 2.51 µM (active), 2.51 µM (active) and 0.0501 µM (active), respectively. In addition, the Potency result in experiment [2] and in experiment [4] was “inactive” in each case.
As for `O=C(Nc1ccc2ccccc2c1)[C@@H]1C[C@H]1[C@@H](NP(=O)(c1ccccc1)c1ccccc1)c1ccccc1`, the Potency in experiment [1] is 20 µM (active). The Potency result in experiment [7] was “inactive”.
Take `CC(C)(C)C(=O)NC(c1ccc(Cl)cc1)[C@]1(C)C[C@H]1C1CCCCC1` (some centres not stated): the Potency result in experiment [1], in experiment [2] and in experiment [4] was “inactive” throughout.
In the case of `CCCC[C@@H]1C[C@H]1C(NC(=O)c1ccco1)c1ccccc1` (some centres not stated), the Potency in experiment [1] was 2 µM (active). Moreover, the Potency entry in experiment [2] and in experiment [4] was “inactive” each time.
With `C#CCOC(=O)NC(/C=C/CCCC)c1ccccc1` (configuration not stated), the Potency in experiment [1] was 15.8 µM (active). The Potency result in experiment [2] and in experiment [4] was “inactive” each time.
Take `CCCC/C=C/C(NC(=O)c1ccc(-c2ccccc2)cc1)c1ccccc1` (configuration not stated): the Potency in experiment [1] was 15.8 µM (active). In addition, the Potency result in experiment [7] is “inactive”.
With `COC(=O)[C@@]1(Cc2ccc(OC)cc2)[C@@H]2C(=CC(=O)[C@H]2CC(=O)C(=O)N2CCCC2)CN1C(=O)c1ccccc1`, the Potency result in experiment [1], in experiment [2] and in experiment [4] was “inactive” each time.
Take `C=C1C(=O)C=C2CN(C(=O)c3ccccc3)[C@@](Cc3ccc(F)cc3)(C(=O)OC)[C@@H]12`: the Potency in experiment [1] is 15.8 µM (active); in experiment [3], 7.94 µM (active); in experiment [6], 5.01 µM (active). For the same molecule, the Potency result in experiment [2] and in experiment [4] was “inactive” each time.
Take `CC[C@H]1C2=C3C(CC[C@H]4C(OCc5ccc(F)cc5C(F)(F)F)OC[C@](C)([C@@H]34)N(C(=O)OC(C)(C)C)C2)C(COC(C)=O)C1COC(C)=O` (some centres not stated): the Potency result in experiment [1], in experiment [2] and in experiment [4] was “inactive” in each case.
On to `C[C@@H](C(=O)O)[C@@H]1C[C@@]1(C)[C@@H](NC(=O)OCc1ccccc1)c1ccccc1`, for which the Potency entry in experiment [1], in experiment [2] and in experiment [4] was “inactive” each time.
`CC[C@@]1(O)C(=O)COc2c1cc1n(c2=O)Cc2c-1nc1cccc(C(C)C)c1c2[Si](C)(C)C`: in experiment [1], the Potency was 7.94 µM (active). The Potency entry in experiment [2] and in experiment [4] was “inactive” each time.
As to `COC(=O)[C@@]1(Cc2ccc(OC)cc2)[C@@H]2C(=CC(=O)[C@H]2CC(=O)C(=O)N(C)C)CN1C(=O)c1ccccc1`, the Potency result in experiment [1], in experiment [2] and in experiment [4] was “inactive” throughout.
Consider `CCCC[C@@H]1C[C@H]1C(NC(=O)c1ccccc1)c1ccc(-c2ccccc2)cc1` (some centres not stated), for which, in experiment [1], the Potency is 0.501 µM (active). In addition, the Potency entry in experiment [2] and in experiment [4] was “inactive” in each case.
